The source of these data is PubChem BioAssay.

The structures appear in SMILES notation.

The assay is described as follows: probe aNOTCH3 binding on compound microarray – biochemical, small-molecule microarray, 635/667 nm fluorescence, primary screen (AID 1120).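 Also: probe is a biotin-tagged antibody raised against NOTCH3 rather than NOTCH3 protein; score merges spot fluorescence near 667 nm with spot signal to noise.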 The following applies: higher = more signal.
As for `CC[C@H]1C2=C3C(CC[C@H]4C(OCc5ccc(F)cc5C(F)(F)F)OC[C@](C)([C@@H]34)N(C(=O)OC(C)(C)C)C2)C(COC)C1COC` (stereo not given in full), the composite z-score is 0.0851.
On to `CC(C)N1C(=O)C[C@@](C(=O)NCCCN(C)C)(c2ccc([N+](=O)[O-])cc2)[C@H]1c1ccc(CO)cc1`, for which the composite z-score came out at 0.0628.
For `NC(=O)NCC#Cc1ccc2c(c1)[C@]1(C(=O)N2)[C@H](C(=O)NC[C@H](O)c2ccccc2)[C@H]2C(=O)O[C@H](c3ccccc3)[C@H](c3ccccc3)N2[C@@H]1c1ccc(OCCO)cc1` the value was 0.233; for `Cc1ccccc1C(O)C1C=CC2C(=O)N(C)C(=O)C2N1N(c1ccccc1)c1ccccc1` (stereo not given), 0.84.
As for `C=CCC(OC(C)=O)[C@@H]1[C@@H](N(Cc2cc3ccccc3o2)C(=O)c2ccc(C)cc2)c2cc(OCCCO)ccc2N1C(=O)Cc1ccc(OC)cc1` (stereo not given in full), the figure is -0.176.
For `COC(=O)C1=CC(CCCO)=CC(C2CC2)N(C)C=C1C(=O)OC` (stereo not given) the value was -0.0108; for `COc1cc2c(cc1OC)CN(C(=O)[C@@H]1[C@H]3C(=O)O[C@H](c4ccccc4)[C@H](c4ccccc4)N3[C@H](c3ccc(OCCO)cc3)[C@@]13C(=O)Nc1ccc(C#CC4(O)CCCCCC4)cc13)CC2`, 0.398; for `COc1cc(OC)c(C(O)C2C=CC3C(=O)N(c4ccccc4)C(=O)C3N2Nc2ccccc2)cc1Br` (stereo not given), 0.245.
`COc1ccc([Si](C)(C)[C@@H]2[C@@H](CC(=O)N(CCO)Cc3ccccc3)O[C@]3(C(=O)N(Cc4cccc(N5C(=O)c6cccc7cccc5c67)c4)c4ccccc43)[C@H]2C)cc1` returned a composite z-score of -0.124.
`COC(=O)c1c2oc(c1C(=O)OC)C(=O)N(C)Cc1cn(nn1)C[C@H](Cc1ccccc1)NC(=O)N[C@H](CO)CC2` gave a composite z-score of -0.155.
As for `O=C(CS)NCCCCCCNC(=O)[C@H]1C[C@H]2C(=O)N[C@@H](Cc3ccccc3)C(=O)N2[C@H]1c1ccc(O)cc1`, the figure is -0.423; as for `O=C1C2C=CC(C(O)c3ccccc3)N(Nc3ccccc3F)C2C(=O)N1c1ccccc1` (stereo not given), -0.0879.
As for `CC(C)(C)N1CC=CC23O[C@@H]4C=CCOC(=O)[C@@H]4[C@H]2C(=O)N(CCCCCCO)[C@@H]3C1=O` (stereo not given in full), the figure is -0.359.
For the compound `CCCCO[C@H]1C[C@H]2C(I)=C[C@@H]1C(=O)[C@]21CO1`, the composite z-score was -0.0311.
For `C=CCOC(=O)[C@H]1[C@@H]2C(=O)O[C@@H](c3ccccc3)[C@@H](c3ccccc3)N2[C@@H](c2ccc(OCCOC(=O)[C@@H]3C[C@@H]4C(=O)N5CCC[C@H]5C(=O)N4[C@@H]3c3ccc(O)cc3)cc2)[C@]12C(=O)Nc1ccc(I)cc12` the value was -0.33.
Compound `C=CCOC(=O)[C@H]1[C@@H]2C(=O)O[C@@H](c3ccccc3)[C@@H](c3ccccc3)N2[C@@H](c2ccc(OCCOC(=O)[C@H]3C[C@H]4C(=O)N[C@@H](CCCCNC(C)=O)C(=O)N4[C@H]3c3ccc(O)cc3)cc2)[C@]12C(=O)Nc1ccccc12` gave a composite z-score of 0.0076.
For `CCOc1cc(C(O)C2C=CC3C(=O)N(C)C(=O)C3N2Nc2ccccc2)ccc1O` (stereo not given) the value was 0.194.
For `C#CCN([C@@H](Cc1ccc(O)cc1)C(=O)OC)[C@@H](/C=C/C1CC1)[C@H](O)Cc1ccccc1` the value was -0.0567; for `O=c1n(-c2ccccc2)c(=O)n2n1CC(COc1ccccc1)=C([C@H](O)CCc1ccccc1)[C@@H]2CO`, -0.187.
`CC(=O)NCCCC[C@@H]1NC(=O)[C@H]2C[C@@H](C(=O)NCCCC[N+](C)(C)C)[C@@H](c3cccc(OCCO)c3)N2C1=O` showed a composite z-score of 0.204.
For `CN1C(=O)C2C=CC(C(O)c3ccccn3)N(N(c3ccccc3)c3ccccc3)C2C1=O` (stereo not given), the composite z-score is -0.004.
For `C[N+](C)(C)CCCCCCNC(=O)[C@H]1C[C@H]2C(=O)NCC(=O)N2[C@H]1c1ccc(O)cc1` the value was -0.114; for `CCCC[C@@H]1C[C@H]1[C@@H](NC(=O)c1cccs1)c1ccc(C(F)(F)F)cc1`, 0.0026; for `COc1ccc(CCN2C(=O)[C@@]3(Cc4ccccc42)c2ccccc2C(=O)N(Cc2ccccc2OC)[C@H]3c2ccc(CO)cc2)cc1`, -0.177.
As for `C[C@@H]1NC(=O)[C@@]23C(=O)N[C@@H](Cc4ccccc4)C2[C@H](C)[C@@]2(C)O[C@H]2C3/C=C/C/C=C\CNC(=O)[C@@H]2CCCN2C1=O` (stereo not given in full), the figure is -0.078; as for `C=C(/C(=C/C[C@H](OC(C)=O)c1cccc(OCCO)c1)c1cnc2ccccc2c1)C(C)C`, 0.0701; as for `[N-]=[N+]=NCc1ccccc1[C@H]1OC(c2ccc(OCCCO)cc2)=N[C@@]1(CCS(=O)(=O)c1ccccc1)C(=O)NCC(O)CO` (stereo not given in full), 0.11.
As for `Cc1cc(C)cc(N2C(=O)CSC2c2cccc([N+](=O)[O-])c2)c1` (stereo not given), the figure is -0.0023; as for `COCCOC(=O)N1C(=O)[C@@]2(c3cc(C#CC4(O)CCCCCC4)ccc31)[C@H](c1ccc(O)cc1)N1[C@H](c3ccccc3)[C@H](c3ccccc3)OC(=O)[C@H]1[C@@H]2C(=O)NC[C@H](O)c1ccccc1`, -0.0133.
Turning to `COC(=O)c1cn(C[C@@H](Cc2ccccc2)NC(=O)N[C@H](CO)CCc2oc(C(C)=O)c(C(=O)OC)c2C(=O)OC)nn1`, the composite z-score was found to be 0.134.
As for `COC(=O)[C@@]1(Cc2ccccc2)[C@H]2c3cc(C(=O)N(C)C)n(Cc4c(CO)[nH]cc(C)c4=O)c3C[C@H]2CN1C(=O)c1ccccc1`, the figure is 0.163.
For `CC(=O)NCCCC[C@@H]1NC(=O)[C@@H]2C[C@H](C(=O)NCCCC[N+](C)(C)C)[C@H](c3ccc(O)cc3)N2C1=O` the value was 0.271.
Regarding `COc1ccc([Si](C)(C)[C@@H]2[C@@H](CC(=O)N3Cc4ccccc4C[C@H]3CO)O[C@]3(C(=O)N(C)c4ccccc43)[C@H]2C)cc1`, the composite z-score was 0.215.
For `COCCOC(=O)N1C(=O)[C@@]2(c3cc(C#CC4=CCCCC4)ccc31)[C@H](C(N)=O)[C@H]1C(=O)O[C@H](c3ccccc3)[C@H](c3ccccc3)N1[C@@H]2c1ccccc1OCCO` the value was -0.0057; for `COC(=O)[C@@]1(Cc2ccc(OC)cc2)[C@@H]2C(=CC(=O)[C@H]2CC(=O)C(=O)N(C)C)CN1C(=O)c1ccccc1`, 0.848.
